# Assays:
# Assay in all cases: DAPPL (digital affinity profiling via proximity ligation, sequencing); 10 mM Tris-HCl pH 7.5, 50 mM NaCl, 1 mM DTT, 4% glycerol, room temperature, 30 min; GST-TFs on glutathione beads, 16-mer random dsDNA library, 0.1% formaldehyde crosslink after washing; high values mean tight binding
# [1] = biological target: T1, FLI1 (Homo sapiens, UniProt Q01543 1-452); conditions: protein: recombinant; tags: N-terminal GST; dsDNA, one strand shown
# T1 sequence: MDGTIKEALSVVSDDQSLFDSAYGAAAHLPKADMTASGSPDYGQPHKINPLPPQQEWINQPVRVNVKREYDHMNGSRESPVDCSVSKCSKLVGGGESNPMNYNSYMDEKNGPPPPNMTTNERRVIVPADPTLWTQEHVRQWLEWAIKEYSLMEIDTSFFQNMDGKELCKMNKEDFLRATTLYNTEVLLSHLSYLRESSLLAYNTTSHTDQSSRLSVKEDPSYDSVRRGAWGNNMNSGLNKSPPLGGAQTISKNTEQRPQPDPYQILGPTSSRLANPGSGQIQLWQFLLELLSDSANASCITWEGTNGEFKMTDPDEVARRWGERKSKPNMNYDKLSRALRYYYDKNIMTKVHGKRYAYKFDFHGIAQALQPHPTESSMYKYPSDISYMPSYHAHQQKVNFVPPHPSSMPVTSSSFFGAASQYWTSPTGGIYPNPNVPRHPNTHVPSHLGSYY
# In short: (§1)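 A tag-only sample was pooled with DNA-barcoded human transcription factors that had been expressed in yeast as GST fusions and captured on glutathione beads. The pools were incubated for 30 min at room temperature with 200 nmole of a random double-stranded 16-mer DNA library in Tris/NaCl/DTT/glycerol buffer, then washed, crosslinked with 0.1% formaldehyde, proximity-ligated (BsaI/T4 ligase, 1 h, 37 °C), PCR-amplified and sequenced on an Illumina NextSeq500. Binding signal is each hexamer's read frequency for a factor divided by its frequency for the tag-only sample.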
# [2] = biological target: T2, ELK1 (Homo sapiens, UniProt P19419 1-428); conditions: protein: recombinant; tags: N-terminal GST; dsDNA, one strand shown
# T2 sequence: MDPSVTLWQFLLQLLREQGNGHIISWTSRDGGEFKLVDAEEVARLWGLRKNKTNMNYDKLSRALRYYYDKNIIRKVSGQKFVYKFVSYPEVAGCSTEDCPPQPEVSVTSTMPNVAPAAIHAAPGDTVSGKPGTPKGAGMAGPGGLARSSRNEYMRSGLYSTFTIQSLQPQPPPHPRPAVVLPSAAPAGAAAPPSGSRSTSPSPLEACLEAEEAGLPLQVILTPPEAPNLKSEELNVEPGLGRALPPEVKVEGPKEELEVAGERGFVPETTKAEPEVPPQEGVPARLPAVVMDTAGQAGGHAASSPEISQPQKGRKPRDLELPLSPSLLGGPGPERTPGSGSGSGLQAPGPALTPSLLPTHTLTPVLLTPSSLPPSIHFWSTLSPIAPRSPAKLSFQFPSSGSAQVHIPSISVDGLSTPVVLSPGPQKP
# In short: as §1
# [3] = biological target: T3, GABPA (Homo sapiens, UniProt Q06546 1-454); conditions: protein: recombinant; tags: N-terminal GST; dsDNA, one strand shown
# T3 sequence: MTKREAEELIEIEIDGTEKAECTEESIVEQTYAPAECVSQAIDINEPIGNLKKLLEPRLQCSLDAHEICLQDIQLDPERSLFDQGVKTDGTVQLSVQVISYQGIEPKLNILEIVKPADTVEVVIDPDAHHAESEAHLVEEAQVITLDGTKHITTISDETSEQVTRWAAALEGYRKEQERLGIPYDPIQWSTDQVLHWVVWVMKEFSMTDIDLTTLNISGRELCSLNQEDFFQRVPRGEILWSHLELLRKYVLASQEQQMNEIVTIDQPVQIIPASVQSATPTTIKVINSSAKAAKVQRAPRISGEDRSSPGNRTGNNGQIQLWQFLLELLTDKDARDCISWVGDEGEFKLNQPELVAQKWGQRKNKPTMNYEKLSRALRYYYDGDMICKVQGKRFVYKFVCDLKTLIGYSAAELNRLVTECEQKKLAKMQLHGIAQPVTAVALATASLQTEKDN
# In short: as §1
# [4] = biological target: T4, ERG (Homo sapiens, UniProt P11308 1-479); conditions: protein: recombinant; tags: N-terminal GST; dsDNA, one strand shown
# T4 sequence: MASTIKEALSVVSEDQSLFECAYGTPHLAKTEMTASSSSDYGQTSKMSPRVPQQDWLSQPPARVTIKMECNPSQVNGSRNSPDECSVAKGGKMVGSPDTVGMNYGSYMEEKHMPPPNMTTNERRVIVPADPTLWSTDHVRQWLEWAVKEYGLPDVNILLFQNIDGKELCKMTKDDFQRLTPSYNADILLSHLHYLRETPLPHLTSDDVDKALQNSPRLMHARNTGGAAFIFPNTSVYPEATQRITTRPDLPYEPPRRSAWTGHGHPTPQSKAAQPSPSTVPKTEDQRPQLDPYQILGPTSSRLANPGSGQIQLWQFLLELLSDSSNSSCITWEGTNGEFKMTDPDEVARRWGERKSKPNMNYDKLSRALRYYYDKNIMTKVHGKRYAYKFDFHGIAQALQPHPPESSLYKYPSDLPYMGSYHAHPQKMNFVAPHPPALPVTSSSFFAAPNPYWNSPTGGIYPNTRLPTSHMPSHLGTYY
# In short: as §1
# [5] = biological target: ELF1 (Homo sapiens, UniProt P32519 1-619); conditions: protein: recombinant; tags: N-terminal GST; dsDNA, one strand shown
# In short: as §1
# [6] = biological target: T5, EHF (Homo sapiens, UniProt Q9NZC4 1-300); conditions: protein: recombinant; tags: N-terminal GST; dsDNA, one strand shown
# T5 sequence: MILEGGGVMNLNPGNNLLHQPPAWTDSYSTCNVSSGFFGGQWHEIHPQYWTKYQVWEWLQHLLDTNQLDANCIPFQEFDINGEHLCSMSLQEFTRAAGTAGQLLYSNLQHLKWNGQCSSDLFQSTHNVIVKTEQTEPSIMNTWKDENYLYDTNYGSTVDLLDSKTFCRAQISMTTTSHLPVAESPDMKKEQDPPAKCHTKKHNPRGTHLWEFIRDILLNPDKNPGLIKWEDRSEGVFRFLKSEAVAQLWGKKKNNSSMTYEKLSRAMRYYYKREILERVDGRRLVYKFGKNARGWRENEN
# In short: as §1
# [7] = biological target: SPI1 (Homo sapiens, UniProt P17947 1-270); conditions: protein: recombinant; tags: N-terminal GST; dsDNA, one strand shown
# In short: as §1
# [8] = biological target: SPIB (Homo sapiens, UniProt Q01892 1-262); conditions: protein: recombinant; tags: N-terminal GST; dsDNA, one strand shown
# In short: as §1
# [9] = biological target: T6, ELK3 (Homo sapiens, UniProt P41970 1-407); conditions: protein: recombinant; tags: N-terminal GST; dsDNA, one strand shown
# T6 sequence: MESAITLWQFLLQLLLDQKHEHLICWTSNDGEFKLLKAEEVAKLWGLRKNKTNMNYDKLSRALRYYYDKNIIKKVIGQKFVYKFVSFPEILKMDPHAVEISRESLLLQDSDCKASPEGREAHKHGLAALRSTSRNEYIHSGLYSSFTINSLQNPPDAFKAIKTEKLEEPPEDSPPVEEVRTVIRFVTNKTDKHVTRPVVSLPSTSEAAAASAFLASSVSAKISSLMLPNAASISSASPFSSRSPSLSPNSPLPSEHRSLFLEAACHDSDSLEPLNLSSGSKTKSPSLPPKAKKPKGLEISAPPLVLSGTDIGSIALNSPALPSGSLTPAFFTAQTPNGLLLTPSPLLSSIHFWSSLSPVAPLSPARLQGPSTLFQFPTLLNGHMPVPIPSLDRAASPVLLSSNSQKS
# In short: as §1
# [10] = biological target: T7, FEV (Homo sapiens, UniProt Q99581 1-238); conditions: protein: recombinant; tags: N-terminal GST; dsDNA, one strand shown
# T7 sequence: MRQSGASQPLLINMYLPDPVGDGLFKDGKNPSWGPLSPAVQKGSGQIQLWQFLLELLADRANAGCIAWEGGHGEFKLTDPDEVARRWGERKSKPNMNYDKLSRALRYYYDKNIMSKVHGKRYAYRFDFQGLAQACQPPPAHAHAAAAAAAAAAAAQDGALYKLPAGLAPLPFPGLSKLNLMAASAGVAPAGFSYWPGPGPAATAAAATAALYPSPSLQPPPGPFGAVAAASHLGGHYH
# In short: as §1
# [11] = biological target: ETV5 (Homo sapiens, UniProt P41161 1-510); conditions: protein: recombinant; tags: N-terminal GST; dsDNA, one strand shown
# In short: as §1
# [12] = biological target: HSF1 (Homo sapiens, UniProt Q00613 1-529); conditions: protein: recombinant; tags: N-terminal GST; chain copies: 3; dsDNA, one strand shown
# In short: as §1
# [13] = biological target: T8, SPIC (Homo sapiens, UniProt Q8N5J4 1-248); conditions: protein: recombinant; tags: N-terminal GST; dsDNA, one strand shown
# T8 sequence: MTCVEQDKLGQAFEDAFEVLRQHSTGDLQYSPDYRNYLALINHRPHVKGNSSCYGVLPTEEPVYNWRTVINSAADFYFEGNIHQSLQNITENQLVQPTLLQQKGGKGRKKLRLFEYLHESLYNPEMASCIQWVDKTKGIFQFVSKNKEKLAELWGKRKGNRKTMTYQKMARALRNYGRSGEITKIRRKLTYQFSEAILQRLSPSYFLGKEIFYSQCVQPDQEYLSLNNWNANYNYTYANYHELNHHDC
# In short: as §1
# [14] = biological target: ELF4 (Homo sapiens, UniProt Q99607 1-663); conditions: protein: recombinant; tags: N-terminal GST; dsDNA, one strand shown
# In short: as §1
# [15] = biological target: T9, ELK4 (Homo sapiens, UniProt P28324-2 1-405); conditions: protein: recombinant; tags: N-terminal GST; dsDNA, one strand shown
# T9 sequence: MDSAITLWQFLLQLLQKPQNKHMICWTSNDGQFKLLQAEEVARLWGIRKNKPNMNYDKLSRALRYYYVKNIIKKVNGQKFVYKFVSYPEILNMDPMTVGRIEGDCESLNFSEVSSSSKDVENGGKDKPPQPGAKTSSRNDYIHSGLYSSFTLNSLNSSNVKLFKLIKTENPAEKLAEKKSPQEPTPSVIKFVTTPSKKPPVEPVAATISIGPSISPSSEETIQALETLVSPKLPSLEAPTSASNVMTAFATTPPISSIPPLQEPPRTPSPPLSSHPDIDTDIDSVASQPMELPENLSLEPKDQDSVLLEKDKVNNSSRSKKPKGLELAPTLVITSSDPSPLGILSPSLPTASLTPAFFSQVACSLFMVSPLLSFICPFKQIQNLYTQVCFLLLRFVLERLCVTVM
# In short: as §1
# [16] = biological target: T10, ETV2 (Homo sapiens, UniProt O00321 1-342); conditions: protein: recombinant; tags: N-terminal GST; dsDNA, one strand shown
# T10 sequence: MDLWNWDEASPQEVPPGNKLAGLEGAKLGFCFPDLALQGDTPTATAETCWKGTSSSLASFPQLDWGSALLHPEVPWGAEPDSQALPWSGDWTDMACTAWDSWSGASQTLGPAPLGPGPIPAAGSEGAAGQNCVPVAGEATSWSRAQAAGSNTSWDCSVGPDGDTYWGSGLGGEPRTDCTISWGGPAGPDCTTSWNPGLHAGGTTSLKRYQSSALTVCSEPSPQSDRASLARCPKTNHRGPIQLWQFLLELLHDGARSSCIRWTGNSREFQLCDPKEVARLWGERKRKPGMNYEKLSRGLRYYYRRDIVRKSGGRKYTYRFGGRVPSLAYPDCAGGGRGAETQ
# In short: as §1
# [17] = biological target: T11, ELF3 (Homo sapiens, UniProt P78545 1-371); conditions: protein: recombinant; tags: N-terminal GST; dsDNA, one strand shown
# T11 sequence: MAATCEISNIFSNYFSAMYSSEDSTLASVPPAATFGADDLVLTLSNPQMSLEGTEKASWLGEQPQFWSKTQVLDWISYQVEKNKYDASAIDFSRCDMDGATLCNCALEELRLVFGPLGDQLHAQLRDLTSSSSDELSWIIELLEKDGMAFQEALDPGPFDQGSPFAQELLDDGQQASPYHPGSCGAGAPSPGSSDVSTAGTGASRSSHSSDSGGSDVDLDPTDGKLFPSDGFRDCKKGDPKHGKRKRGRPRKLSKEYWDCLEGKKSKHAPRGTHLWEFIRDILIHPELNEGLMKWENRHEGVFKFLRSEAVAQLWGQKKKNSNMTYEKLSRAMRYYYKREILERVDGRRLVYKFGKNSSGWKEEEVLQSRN
# In short: as §1
# [18] = biological target: CRX (Homo sapiens, UniProt O43186 1-299); conditions: protein: recombinant; tags: N-terminal GST; dsDNA, one strand shown
# In short: as §1
# [19] = biological target: ETV1 (Homo sapiens, UniProt P50549 1-477); conditions: protein: recombinant; tags: N-terminal GST; dsDNA, one strand shown
# In short: as §1
# Chain of ELF1 (P32519 whole entry): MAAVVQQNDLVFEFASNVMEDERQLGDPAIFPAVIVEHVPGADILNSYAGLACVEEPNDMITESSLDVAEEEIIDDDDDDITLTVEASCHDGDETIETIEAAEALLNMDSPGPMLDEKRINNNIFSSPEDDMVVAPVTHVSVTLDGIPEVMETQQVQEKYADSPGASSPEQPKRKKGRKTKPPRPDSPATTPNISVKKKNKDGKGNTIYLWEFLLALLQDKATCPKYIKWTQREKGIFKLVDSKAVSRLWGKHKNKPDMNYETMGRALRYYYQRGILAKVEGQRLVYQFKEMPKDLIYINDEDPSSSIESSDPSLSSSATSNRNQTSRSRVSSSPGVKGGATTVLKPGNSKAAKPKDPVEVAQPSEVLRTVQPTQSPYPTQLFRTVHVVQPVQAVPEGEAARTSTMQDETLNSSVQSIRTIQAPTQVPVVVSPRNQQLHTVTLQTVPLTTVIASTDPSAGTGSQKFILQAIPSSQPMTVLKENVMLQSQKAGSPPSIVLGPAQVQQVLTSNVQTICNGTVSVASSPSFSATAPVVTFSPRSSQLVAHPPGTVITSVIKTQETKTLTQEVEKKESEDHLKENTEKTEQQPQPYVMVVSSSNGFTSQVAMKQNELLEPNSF
# Chain of SPIB (Q01892 whole entry): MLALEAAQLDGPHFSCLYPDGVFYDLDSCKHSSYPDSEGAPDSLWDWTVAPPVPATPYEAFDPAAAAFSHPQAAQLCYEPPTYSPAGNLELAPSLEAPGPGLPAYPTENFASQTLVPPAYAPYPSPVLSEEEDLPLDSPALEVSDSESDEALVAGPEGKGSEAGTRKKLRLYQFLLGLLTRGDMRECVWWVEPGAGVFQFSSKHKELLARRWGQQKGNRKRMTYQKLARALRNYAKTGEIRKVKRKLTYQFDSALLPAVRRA
# Chain of ELF4 (Q99607 whole entry): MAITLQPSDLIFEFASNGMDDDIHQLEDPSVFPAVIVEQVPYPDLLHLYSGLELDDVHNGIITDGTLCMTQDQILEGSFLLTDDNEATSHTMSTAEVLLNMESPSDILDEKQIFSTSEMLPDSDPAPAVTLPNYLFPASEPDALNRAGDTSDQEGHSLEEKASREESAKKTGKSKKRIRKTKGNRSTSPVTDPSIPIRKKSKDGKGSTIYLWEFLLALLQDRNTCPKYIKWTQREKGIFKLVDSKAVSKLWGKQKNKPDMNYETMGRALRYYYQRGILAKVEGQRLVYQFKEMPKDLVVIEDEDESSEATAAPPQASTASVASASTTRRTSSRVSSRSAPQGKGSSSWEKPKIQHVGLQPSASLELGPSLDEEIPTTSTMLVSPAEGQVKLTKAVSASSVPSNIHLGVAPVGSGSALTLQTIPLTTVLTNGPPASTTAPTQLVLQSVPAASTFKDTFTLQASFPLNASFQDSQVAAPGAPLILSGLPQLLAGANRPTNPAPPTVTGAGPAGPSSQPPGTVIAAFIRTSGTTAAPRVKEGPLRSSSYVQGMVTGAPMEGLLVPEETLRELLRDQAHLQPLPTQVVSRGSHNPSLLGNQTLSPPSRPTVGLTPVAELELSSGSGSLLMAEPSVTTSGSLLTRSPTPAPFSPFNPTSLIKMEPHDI
# Chain of HSF1 (Q00613 whole entry): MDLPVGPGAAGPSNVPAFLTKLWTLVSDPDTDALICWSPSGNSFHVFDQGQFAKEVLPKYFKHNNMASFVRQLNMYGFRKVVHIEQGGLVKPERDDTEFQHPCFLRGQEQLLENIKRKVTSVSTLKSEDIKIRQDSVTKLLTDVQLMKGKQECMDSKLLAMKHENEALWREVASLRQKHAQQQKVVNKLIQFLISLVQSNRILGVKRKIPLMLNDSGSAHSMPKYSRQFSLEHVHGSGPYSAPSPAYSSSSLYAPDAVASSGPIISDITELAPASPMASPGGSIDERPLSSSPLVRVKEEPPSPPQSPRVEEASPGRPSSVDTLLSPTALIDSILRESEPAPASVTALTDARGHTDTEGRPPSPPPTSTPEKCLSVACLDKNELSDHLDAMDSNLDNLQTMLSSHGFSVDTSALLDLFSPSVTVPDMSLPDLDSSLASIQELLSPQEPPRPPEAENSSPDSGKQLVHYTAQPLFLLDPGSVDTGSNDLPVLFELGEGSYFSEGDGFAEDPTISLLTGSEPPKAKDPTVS
# Chain of ETV1 (P50549 whole entry): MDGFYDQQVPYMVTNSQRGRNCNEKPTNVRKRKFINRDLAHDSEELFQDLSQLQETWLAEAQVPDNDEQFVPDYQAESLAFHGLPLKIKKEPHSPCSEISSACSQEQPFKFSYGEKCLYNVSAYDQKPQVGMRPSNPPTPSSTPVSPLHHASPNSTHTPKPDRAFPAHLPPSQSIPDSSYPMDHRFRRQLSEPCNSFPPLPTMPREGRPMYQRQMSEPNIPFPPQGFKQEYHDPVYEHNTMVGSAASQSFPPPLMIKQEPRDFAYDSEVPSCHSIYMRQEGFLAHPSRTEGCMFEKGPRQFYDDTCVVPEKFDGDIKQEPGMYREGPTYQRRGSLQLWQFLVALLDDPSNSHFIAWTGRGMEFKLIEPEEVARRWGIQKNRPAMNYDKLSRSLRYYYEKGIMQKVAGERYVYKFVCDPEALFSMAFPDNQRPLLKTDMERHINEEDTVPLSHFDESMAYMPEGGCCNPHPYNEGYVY
# Chain of ETV5 (P41161 whole entry): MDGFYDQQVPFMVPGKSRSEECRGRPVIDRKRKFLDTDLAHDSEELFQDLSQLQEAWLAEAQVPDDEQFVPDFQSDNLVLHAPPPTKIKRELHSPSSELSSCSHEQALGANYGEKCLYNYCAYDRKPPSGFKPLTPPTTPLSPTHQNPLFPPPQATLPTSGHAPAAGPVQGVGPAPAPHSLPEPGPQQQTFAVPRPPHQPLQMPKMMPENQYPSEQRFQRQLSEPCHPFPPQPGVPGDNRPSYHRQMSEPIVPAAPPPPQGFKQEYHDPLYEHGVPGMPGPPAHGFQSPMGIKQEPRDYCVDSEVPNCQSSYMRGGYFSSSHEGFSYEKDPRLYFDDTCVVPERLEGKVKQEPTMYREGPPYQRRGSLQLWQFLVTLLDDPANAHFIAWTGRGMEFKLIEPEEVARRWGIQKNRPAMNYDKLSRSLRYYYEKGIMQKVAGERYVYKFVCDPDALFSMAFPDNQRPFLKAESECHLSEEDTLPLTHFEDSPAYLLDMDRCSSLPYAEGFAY
# Chain of CRX (O43186 whole entry): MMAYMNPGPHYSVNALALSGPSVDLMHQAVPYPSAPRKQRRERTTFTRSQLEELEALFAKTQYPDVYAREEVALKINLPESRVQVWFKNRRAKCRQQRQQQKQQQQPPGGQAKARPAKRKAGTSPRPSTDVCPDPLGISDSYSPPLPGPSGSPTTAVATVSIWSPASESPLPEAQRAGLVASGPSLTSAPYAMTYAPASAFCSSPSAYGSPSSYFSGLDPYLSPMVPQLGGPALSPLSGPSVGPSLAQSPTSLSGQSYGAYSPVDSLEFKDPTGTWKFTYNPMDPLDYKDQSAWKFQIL
sequence,measurement,setting,value
CATTCG,binding signal,[1],"1.25 fold enrichment (6-mer frequency, TF over GST control)"
same,binding signal,[2],"1.11 fold enrichment (6-mer frequency, TF over GST control)"
same,binding signal,[3],"1.17 fold enrichment (6-mer frequency, TF over GST control)"
same,binding signal,[4],"1.21 fold enrichment (6-mer frequency, TF over GST control)"
same,binding signal,[5],"1.28 fold enrichment (6-mer frequency, TF over GST control)"
same,binding signal,[6],"1.08 fold enrichment (6-mer frequency, TF over GST control)"
same,binding signal,[7],"1.26 fold enrichment (6-mer frequency, TF over GST control)"
same,binding signal,[8],"1.15 fold enrichment (6-mer frequency, TF over GST control)"
same,binding signal,[9],"1.24 fold enrichment (6-mer frequency, TF over GST control)"
same,binding signal,[10],"1.17 fold enrichment (6-mer frequency, TF over GST control)"
same,binding signal,[11],"1.09 fold enrichment (6-mer frequency, TF over GST control)"
same,binding signal,[12],"1.64 fold enrichment (6-mer frequency, TF over GST control)"
same,binding signal,[13],"1.3 fold enrichment (6-mer frequency, TF over GST control)"
same,binding signal,[14],"1.18 fold enrichment (6-mer frequency, TF over GST control)"
same,binding signal,[15],"1.05 fold enrichment (6-mer frequency, TF over GST control)"
same,binding signal,[16],"1.22 fold enrichment (6-mer frequency, TF over GST control)"
same,binding signal,[17],"1.25 fold enrichment (6-mer frequency, TF over GST control)"
same,binding signal,[18],"1.14 fold enrichment (6-mer frequency, TF over GST control)"
same,binding signal,[19],"1.16 fold enrichment (6-mer frequency, TF over GST control)"

# From PMC7862700, “An all-to-all approach to the identification of sequence-specific readers for epigenetic DNA modifications on cytosine”
